Bioassay records (PubChem BioAssay)
Compounds with a hit are over-represented: about 9.2% of the library has one in this group of screens.
ELG1 genotox – induces genotoxicity in HEK293T cells with luciferase-tagged ELG1. HEK293T ELG1-luciferase reporter, luminescence, 16 h. Potency, µM (top dose mostly 46 µM), for inactives: top-dose activity change, positive = activation, hits mostly activators. hit rate 1.3% among 330,000. AID 504466; note: % of control where 0% means no effect; nearly all actives have a fitted effect of over 60% in size
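HEK293T cells expressing luciferase-tagged ELG1 were exposed to compound or DMSO vehicle for 16 hr at 37 °C and 5% CO2. Luciferase activity was then measured with ONE-Glo after 30 min at room temperature.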
FLuc modulator – firefly luciferase modulation, counter-screen for miR-21 project; Potency, µM (titrated, usually from 57.5 µM), for the others: at the highest dose activity change, negative = inhibition, usual class: inhibitors; hit rate 6.9% among 360,000; AID 588342; purified FLuc, Km substrates, luminescence inhibition; P08659;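 note: plate controls were vehicle for no effect and reference inhibitor for full effect; nearly all actives have a fitted effect of over 55% in size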
Target sequence (P08659 whole entry, looked up): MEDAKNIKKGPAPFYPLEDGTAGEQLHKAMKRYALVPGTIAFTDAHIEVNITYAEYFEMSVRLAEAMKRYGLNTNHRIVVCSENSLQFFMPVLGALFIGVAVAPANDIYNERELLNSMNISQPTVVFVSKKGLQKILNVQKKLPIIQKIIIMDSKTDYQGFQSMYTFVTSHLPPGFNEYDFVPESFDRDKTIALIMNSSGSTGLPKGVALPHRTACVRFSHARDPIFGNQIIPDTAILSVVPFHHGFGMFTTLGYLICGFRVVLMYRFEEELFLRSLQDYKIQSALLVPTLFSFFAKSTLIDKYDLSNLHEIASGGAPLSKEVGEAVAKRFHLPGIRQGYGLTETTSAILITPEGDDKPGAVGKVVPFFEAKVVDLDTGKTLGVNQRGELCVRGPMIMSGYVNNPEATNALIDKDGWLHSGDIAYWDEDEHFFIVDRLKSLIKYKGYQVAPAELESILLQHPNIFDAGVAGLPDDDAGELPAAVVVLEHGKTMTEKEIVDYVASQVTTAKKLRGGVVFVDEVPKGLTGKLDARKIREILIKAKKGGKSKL
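Purified P. pyralis luciferase, 10 nM final, with Km-level 10 uM D-luciferin and 10 uM ATP in 50 mM Tris acetate pH 7.5, 10 mM Mg acetate, 0.01% Tween-20, 0.05% BSA; 6-point qHTS titration about 60 µM downward; luminescence read.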
SMN2 splice up – enhancers of SMN2 splice variant expression; HEK293 SMN2-luciferase splicing reporter, luminescence, 30-36 h; Potency, µM (highest dose often 46.1 µM), for the others: top-dose activity change, positive = activation, usual class: activators; hit rate 2.8% among 210,000; note: % of control where 0% means no effect; nearly all actives have a fitted effect of over 55% in size
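qHTS luciferase splicing reporter: luminescence rises when SMN2 exon 7 is included in transfected HEK293 cells. Compound exposure lasted 30-36 h at 37C, with 4.5 mM final sodium butyrate as control, followed by a ONE-Glo read.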
Rab9 prom act – Rab9 promoter activation | Huh7 Rab9 promoter-luciferase reporter, luminescence, 24 h | Potency, µM (titrated, usually from 9.22 µM), for the others: top-dose activation, negative = inhibition, hits mostly activators | hit rate 2.8% among 320,000; note: % of control where 0% means no effect; nearly all actives have a fitted effect of over 60% in size
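Steps: seed 1500 Huh7 Rab9-luc cells per well, rest 2 h at 37 °C; add compound in DMSO; incubate 24 h; add luciferase reagent, 10 min ambient; read luminescence.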
ELG1 DNA repair – inhibitors of ELG1-dependent DNA repair in HEK293T cells; hit rate 2.3% among 330,000; Potency, µM (titrated, usually from 46.1 µM), inactives show at the top dose activity change, negative = inhibition, most hits filed as inhibitors; HEK293T ELG1-luciferase reporter, luminescence, 16 h; DNA damage induced by 5-fluorouridine; AID 504467; note: % is set by controls: 0 for no effect and ±100 for the full control effect; nearly all actives have a fitted effect of over 55% in size
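In this reporter screen, reduction of luminescence relative to DMSO vehicle indicated activity. Compounds and 5-fluorouridine were added together to 2,000 cells per well, incubated for 16 hr at 37 °C, then developed with ONE-Glo.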
NPC1 promoter act – activators of NPC1 promoter; Huh7 NPC1 promoter luciferase reporter, 24 h; Potency, µM (titrated, usually from 9.22 µM), for the others: at the highest dose activation, most hits filed as activators; hit rate 2.4% among 320,000; AID 485313; note: % of control where 0% means no effect; nearly all actives have a fitted effect of over 60% in size
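Readout is luciferase luminescence, reflecting NPC1 promoter activation in stably transfected Huh7 cells after 24 h compound exposure at 37 °C in reduced-serum medium with 10% FBS.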
Numbers without * were called inactive; ? = inconclusive; . = not tested or not shown; [ ] = another dose, or the depositor's remark. Calls come from the whole dose curve; as a rule, active = well fitted curve in the direction sought with a large enough effect; inconclusive = small, poorly fitted or top-dose-only effect, or another doubt; inactive = no such curve, though single readings can be large; an effect the other way counts as inactive or inconclusive. Potency is the fitted concentration of half-maximal effect.

SMILES	ELG1 genotox	FLuc modulator	SMN2 splice up	Rab9 prom act	ELG1 DNA repair	NPC1 promoter act
N/C(=N\OC(=O)CCCN1C(=O)c2ccccc2C1=O)c1ccccn1	0%	-5%	9%	?	5%	0%
O=C(/C=C\Nc1ccc2c(c1)OCO2)c1ccccn1	?	0.076µM*	-62%	?	?	?
CN(C)S(=O)(=O)c1ccc2c(c1)N(CC(=O)N1CCN(c3ccccc3F)CC1)CCS2	.	-7%	.	.	.	.
COc1ccc(OCC(=O)Nc2cccc(NC(=O)COc3ccc(OC)cc3)n2)cc1	?	2.1µM*	-11%	?	?	2.5µM*
CC(C)COc1cccc(-c2cc(C(=O)N/N=C/c3ccncc3)c3ccccc3n2)c1	-8%	0.95µM*	.	-3%	?	-4%
Nc1nc(-c2ccc(C(=O)O)cc2)cs1	2%	-9%	5%	-4%	9%	-8%
COc1ccc(Nc2ncnc3ccc([N+](=O)[O-])cc23)c(OC)c1	-7%	-1%	-19%	-3%	?	-1%
C/C(=N/NC(=O)c1ccoc1C)C12CC3CC(CC(C3)C1)C2	?	?	-3%	4%	?	1%
CSc1nnc2c3c4c(sc3nc(-n3nc(C)cc3C)n12)COC(C)(C)C4	1%	-3%	.	-6%	13µM*	10%
CC(C)CCNC(=O)C1CC(c2cccc([N+](=O)[O-])c2)=NO1 (stereo not given)	3%	0%	-17%	9%	9%	3%
N/C(=N\OC(=O)c1cc(-c2ccccc2)nc2ccccc12)c1ccccn1	-8%	9.5µM*	.	14%	18µM*	10%
CCC(=O)N1CCC2(CC1)Oc1ccc(Cl)cc1C(=O)C21CC(c2ccc(Cl)cc2)=NO1 (stereo not given)	-6%	-2%	.	-8%	10µM*	0%
Cn1ccnc1SCC(=O)Nc1ccc2nc(SCC(=O)NC3CC3)sc2c1	13µM*	19µM*	18%	?	?	?
COC(=O)C1CCCCN1C(=O)c1cc(COc2cccc3cnccc23)on1 (stereo not given)	-11%	-3%	.	-31%	1.5µM*	-26%
Cc1ccc(C(=O)CCC(=O)NNC(=O)c2ccccc2O)cc1	0%	.	.	-2%	5%	-2%
Cc1ccc2occ(CC(=O)Nc3c(C(=O)Nc4ccc(Cl)cc4)oc4ccccc34)c2c1	.	-16%	37%	.	.	.
O=C(c1cc(-c2cccs2)on1)N1CCc2ccccc2C1	6%	19µM*	0%	2%	?	-3%
CC(C)Cn1c(=O)c2sccc2n2c(CCCC(=O)Nc3ccc(Cl)cc3)nnc12	.	-6%	.	.	.	.
CC(C)(C)c1cc(NC(=O)c2ccc(OC3CCCC3)cc2)no1	0%	?	-18%	19%	?	23%
O=C(O)c1cccc(NC(=S)NC(=O)c2ccc3ccccc3c2)c1	?	1.3µM*	.	?	?	?
Cc1cccc(C(=O)Nc2cccc3cccnc23)c1	14%	21µM*	.	3.2µM*	?	4µM*
Cc1nn(CC(=O)Nc2ccc3c(c2)nc(CCN2CCCCC2)n3C)c(=O)c2ccccc12	-3%	0%	19%	4%	-14%	-1%
COC(=O)c1ccc(Cl)cc1NC(=O)Nc1nnc(N2CCCC2)s1	.	-2%	.	.	.	.
COc1ccc(OCCCC(=O)Nc2ccc3c(c2)OCO3)cc1	3%	4%	-4%	20%	-5%	7%
COc1cccc(CN(C)C(=O)[C@@H](NC(=O)c2ccc(C)cc2)C(C)C)c1	-9%	1%	.	-3%	-7%	-2%
SMILES	ELG1 genotox	FLuc modulator	SMN2 splice up	Rab9 prom act	ELG1 DNA repair	NPC1 promoter act
COc1ccc(S(=O)(=O)N2CCCCCC2)cc1C(=O)OCc1cccc(OC)c1OC	-5%	8%	.	1%	?	-5%
COc1cccc(C(=O)Nc2ccc(S(=O)(=O)Nc3onc(C)c3C)cc2)c1	1%	?	-5%	4%	?	8%
COc1ccc(CCNC(=O)CCCCn2c(=O)c3ccccc3n(Cc3ccccc3Cl)c2=O)cc1OC	.	-4%	-1%	.	.	.
O=c1cc(-c2ccc(O)cc2)oc2cc(O)cc(O)c12	.	.	22µM*	20%[46.1 µM]	.	?
COc1cc2cnc(-c3ccccc3)c(-c3cccc(C(F)(F)F)c3)c2cc1OC	-11%	1%	.	-2%	13µM*	0%
CCC(=O)Nc1ccc(NC(=O)c2cc3ccccc3o2)cc1	9%	?	?	?	?	?
O=C(Nc1ccc2ccccc2n1)c1ccc(Cl)cc1	?	2.1µM*	.	0.63µM*	?	1µM*
C(=N\n1cnc2ccccc21)/c1cccnc1	17%	?	-41%	16%	?	10%
N#Cc1c(N)nc2c(c1-c1ccncc1)CCCCC2	-6%	0%	-16%	-4%	1%	0%
CC1N(C(=O)N(C)C)CCN1S(=O)(=O)c1ccccc1 (stereo not given)	-4%	0%	.	-7%	-5%	-3%
COc1ccc(N(Cc2ccccc2)C(=O)CSc2nnc(Cn3nnc4ccccc43)o2)cc1	-19%	6%	-23%	-7%	18µM*	1%
COC(=O)COc1cccc(NC(=O)c2ccc(Cl)cc2)c1	-5%	27µM*	0%	-9%	-2%	-2%
COc1ccc2c(c1)OC/C(=C\c1ccc(OC)c(O)c1)C2=O	.	.	-26%	.	.	.
Cc1cccc(NC(=O)c2onc3c2CCCC3)c1C	?	7.6µM*	29%	2.8µM*	?	4.5µM*
S=c1[nH]nc(-c2cc(-c3ccccn3)nc3ccccc23)o1	0%	4%	.	0%	-5%	-2%
CC1CCN(c2ccc(-c3cccc(NS(=O)(=O)c4cccs4)c3)nn2)CC1	.	0.48µM*	.	.	.	.
Clc1ccc(-c2nnc3n2CCCCC3)cc1	2%	-1%	9%	-9%	10%	0%
O=C(NCc1ccc(F)cc1)c1noc2c1CCCCC2	0%	-12%	-5%	4%	?	1%
O=C(NCCc1ccccc1)c1cnc2ccccn2c1=O	21%	11µM*	4µM*	0.56µM*	?	0.89µM*
COc1cc(C(C)=O)ccc1OCC(O)CN1CCN(c2cc(C)cc(C)c2)CC1 (stereo not given)	-8%	2%	.	-6%	13µM*	-4%
c1ccc(CN2OCC3Cn4c(nc5ccccc54)C32)cc1 (stereo not given)	3%	-1%	.	-5%	?	-3%
N#Cc1ccccc1Sc1ccccc1C(=O)OCC(=O)NC12CC3CC(CC(C3)C1)C2	-2%	-15%	-24%	-3%	21µM*	-1%
O=C(Nc1ccc2c(c1)OCO2)c1n[nH]c(=O)c2ccccc12	?	?	.	3.5µM*	?	2.8µM*
COc1ccc(NC(=O)CSc2nccn2Cc2ccco2)c(OC)c1	?	19µM*	.	?	?	21%
Cc1ccccc1NC(=O)c1cnc2ccccn2c1=O	?	0.76µM*	?	0.79µM*	?	?
